Results on 40 compounds are retold here after PubChem BioAssay (EPA / NIEHS).

Activity calls are given as the source filed them. How the source made its calls: active means hit-call score of the fitted dose curve at least 0.9, where 1 is the maximum; inactive means score below 0.9.

Chain of Nuclear factor NF-kappa-B p105 subunit (Homo sapiens) (P19838 whole entry, looked up): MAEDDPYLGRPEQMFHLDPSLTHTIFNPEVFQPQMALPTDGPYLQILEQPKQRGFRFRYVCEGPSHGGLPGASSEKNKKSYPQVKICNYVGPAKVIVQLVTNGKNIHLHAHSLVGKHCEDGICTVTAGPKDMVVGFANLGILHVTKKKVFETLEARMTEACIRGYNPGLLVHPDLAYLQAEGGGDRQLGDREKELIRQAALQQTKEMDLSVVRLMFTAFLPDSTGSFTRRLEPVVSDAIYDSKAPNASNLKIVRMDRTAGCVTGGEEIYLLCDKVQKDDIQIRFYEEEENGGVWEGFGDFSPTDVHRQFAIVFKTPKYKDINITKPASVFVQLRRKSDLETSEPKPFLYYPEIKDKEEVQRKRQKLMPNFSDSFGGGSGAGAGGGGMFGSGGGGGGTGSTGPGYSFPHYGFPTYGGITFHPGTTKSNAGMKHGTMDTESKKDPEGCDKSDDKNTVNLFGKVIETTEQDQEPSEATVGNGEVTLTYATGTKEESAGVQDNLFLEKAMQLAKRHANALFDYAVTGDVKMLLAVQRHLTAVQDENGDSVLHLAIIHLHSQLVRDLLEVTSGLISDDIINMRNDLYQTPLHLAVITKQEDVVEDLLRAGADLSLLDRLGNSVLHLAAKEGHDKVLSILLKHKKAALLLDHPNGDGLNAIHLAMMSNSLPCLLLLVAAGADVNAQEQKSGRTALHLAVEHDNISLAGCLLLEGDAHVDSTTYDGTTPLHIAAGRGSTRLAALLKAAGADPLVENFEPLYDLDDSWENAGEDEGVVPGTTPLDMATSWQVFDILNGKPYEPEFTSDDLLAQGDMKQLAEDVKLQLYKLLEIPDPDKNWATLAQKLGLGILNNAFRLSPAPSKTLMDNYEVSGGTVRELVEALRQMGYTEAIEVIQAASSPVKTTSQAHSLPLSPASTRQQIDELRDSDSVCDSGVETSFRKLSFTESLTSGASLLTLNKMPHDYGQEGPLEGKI

Read-out in this experiment: Nuclear factor NF-kappa-B p105 subunit (Homo sapiens) (UniProt P19838)
The experiment is described as follows: LTEA_HepaRG_NFKB1: Life Technologies and Expression Analysis (LTEA) Assay for Nuclear Factor Kappa B Subunit 1 (NFKB1) using HepaRG (AID 2283521).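 On outcome: TaqMan qRT-PCR transcript normalised to ACTB GAPDH and POLR2A housekeeping genes.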 Particulars: mRNA level, 48 h; actives raise or lower the signal. The procedure:
LTEA_HepaRG is a cell based, multiplexed-readout assay that uses HepaRG, a human liver cell line, with measurements taken at 48 hours after chemical dosing on a 96-well plate.LTEA_HepaRG_NFKB1 is one of 102 assay component(s) measured in the LTEA HepaRG cell culture assay. It is a marker of Cell proliferation, survival, death.Data from the assay component LTEA_HepaRG_NFKB1 was analyzed into 1 endpoint. This assay endpoint, LTEA_HepaRG_NFKB1, was analyzed with bidirectional fitting relative to DMSO as the negative control and baseline of activity. Using a type of inducible reporter, measures of mRNA induction for gain or loss-of-signal activity can be used to understand regulation of transcription factor activity. To generalize the intended target to other relatable targets, this assay endpoint is annotated to the dna binding intended target family, where the subfamily is NF-kappa B.
A total of 1060 chemcials from the ToxCast library were tested in eight-point concentration-response experiments. Cell culture and cytotoxicity assays were conducted at Thermo Fisher Scientific's Custom Services facility (Madison, WI). A single lot of human HepaRG cells (Thermo Fisher Scientific, Frederick, MD) was used for the cell culture experiments. 96-well format collagen type I coated plates of human HepaRG cells were prepared using established methods. Briefly, cryopreserved HepaRG cells were thawed, plated at a density of approximately 100,000 cells/well in HepaRG Thaw, Plate, and General Purpose media (HPRG770, Thermo Fisher Scientific), and incubated for 48 hours. 0.5% DMSO was selected as vehicle control to balance the requisite need of DMSO in HepaRG cultures to maintain differentiation (for example, baseline metabolism, proportions of hepatocytes vs. cholangiocytes), while enabling further hepatic receptor pathway activation (for example, PXR and CAR) in response to chemical exposure. 48 hours after plating, the culture medium was replaced with HepaRG Serum-Free Incudtion Media. Cells were exposed to each test chemical in duplicate and maintained in CO2 incubators for another 48 hours. Chemical plates were thawed to room temperature and 200x concentrations of treatment groups were prepared. 8-point conentration-reponse curves were made with the highest exposure at 100 uM, followed by half-log dilutions, all in 0.5% DMSO. Each test plate contained variouse controls, induction positive controls (1mM phenobarbital), cytotoxicity positive controls ([…] aflatoxin B1), vehicle controls (0.5% DMSO), and total lysis controls (0.5% DMSO). Cell morphology images were taken using an Essen IncuCyte FLR automated microscope, with six 96-well plates imaged in about 24 minutes. Images were captured and exported and JPEG files. Spent culture media was transfered to black-well plates for the LDH assay, and remaining media was sorted at -80 C for later use. Cells were treated with RLT buffer and frozen until shipped for gene expression analysis. Total RNA was isolated from the cell suspension in 75 uL of Buffer RLT (Qiagen, Germantown, MD 20874) by Quintiles/Expression Analysis (Durham, NC) using a custom isolation procedure. Total RNA from each plate well was transferred to a preamplification plate. Fluidigm's 96.96 Dynamic ArrayTM (Fluidigm, Amsterdam, the Netherlands) technology was used for gene expression analyses by quantitative reverse transcription polymerase chain reaction (qRT-PCR, performed by Quintiles/Expression Analysis, Durham, NC)89. Standard TaqManTM Assays (Applied Biosystems/ThermoFisher Scientific, Foster City, CA) were used to assess the expression of 93 genes selected based on their selectivity and sensitivity to important hepatic receptors known to be modulated by environmental chemicals; importance in human hepatocyte functionality; and hepatotoxicity. […]
On to `CO/N=C(/C1=NOCCO1)c1ccccc1Oc1ncnc(Oc2ccccc2Cl)c1F`, for which the compound was classed as inactive. The same measure, in the same setting: the result for `CC1(C)C(C=C(Cl)Cl)C1C(=O)OC(C#N)c1cccc(Oc2ccccc2)c1` (stereo not given) reads “inactive”; that for `CCN(CC)c1nc(C)cc(OP(=S)(OC)OC)n1`, “inactive”; that for `N#Cc1c(Cl)cccc1Cl`, “inactive”. On the same count and under the same terms, the result for `CCOP(=S)(OCC)Oc1nc(Cl)n(C(C)C)n1` reads “inactive”; that for `CC(C)(C)C(=O)C(Oc1ccc(Cl)cc1)n1cncn1` (stereo not given), “inactive”; that for `Clc1nc(Cl)nc(Nc2ccccc2Cl)n1`, “inactive”. Regarding `CC1(C)C(C(=O)OC(C#N)c2cccc(Oc3ccccc3)c2)C1(C)C` (stereo not given), the result was inactive.

`O=C(Nc1ccccc1-c1ccc(Cl)cc1)c1cccnc1Cl`: the compound was classed as inactive. Same read-out and setting: under `CNC(=O)N(C)c1nnc(C(C)(C)C)s1` stands “inactive”; under `COCC(C)N(C(=O)CCl)c1c(C)csc1C` (stereo not given), “inactive”. Take `CC(C)N1C(=O)N(c2ccccc2)CSC1=NC(C)(C)C`: the call was inactive. The same measure, in the same setting: the result for `CS(=O)(=O)c1ccc(C(=O)C2C(=O)CCCC2=O)c([N+](=O)[O-])c1` reads “inactive”. Same read-out and setting: under `OC(c1ccc(Cl)cc1)(c1ccc(Cl)cc1)C(Cl)(Cl)Cl` stands “inactive”; under `COC(=O)c1c(C(F)F)nc(C(F)(F)F)c(C2=NCCS2)c1CC(C)C`, “inactive”; under `CCC(C)n1c(=O)[nH]c(C)c(Br)c1=O` (stereo not given), “inactive”.

Turning to `CCCCOCN(C(=O)CCl)c1c(CC)cccc1CC`, the call was inactive. Same read-out and setting: the result for `Nc1c(Cl)c(F)nc(OCC(=O)O)c1Cl` reads “inactive”; that for `CCNP(=S)(OC)O/C(C)=C/C(=O)OC(C)C` (stereo not given), “inactive”. On to `COc1cc(Cl)c(OC)cc1Cl`, for which the compound was called inactive. As to `COC(=O)NS(=O)(=O)c1ccc(N)cc1`, the outcome was inactive. The same measure, in the same setting: the result for `CCOc1nc(F)cc2nc(S(=O)(=O)Nc3c(Cl)cccc3Cl)nn12` reads “inactive”. Consider `O=C1C2CC=CCC2C(=O)N1SC(Cl)(Cl)Cl` (stereo not given), for which the compound was classed as inactive.

Consider `COC(=O)NC(=S)Nc1ccccc1NC(=S)NC(=O)OC`, for which the compound was called inactive. The same measure, in the same setting: the result for `C=C(C)CN(CC)c1c([N+](=O)[O-])cc(C(F)(F)F)cc1[N+](=O)[O-]` reads “inactive”; that for `CC1(C)CON(Cc2ccccc2Cl)C1=O`, “inactive”. Regarding `CCCN(CC)CC1COC2(CCC(C(C)(C)C)CC2)O1` (stereo not given), the call was inactive. On the same count and under the same terms, under `O=P(O)(O)CCCl` stands “inactive”; under `CC(C)=CC1C(C(=O)OCc2coc(Cc3ccccc3)c2)C1(C)C` (stereo not given), “inactive”. The same measure, in the same setting: the result for `O=C(O)c1c(Cl)ccc2cc(Cl)cnc12` reads “inactive”; that for `CCOc1cc(C(C)(C)C)ccc1C1COC(c2c(F)cccc2F)=N1` (stereo not given), “inactive”; that for `COc1ccc(-c2ccccc2)cc1NNC(=O)OC(C)C`, “inactive”. In the case of `Cc1cc(C)nc(Nc2ccccc2)n1`, the outcome was inactive. With `CC(C)Oc1cccc(NC(=O)c2ccccc2C(F)(F)F)c1`, the call was inactive. `CCSC(=O)N1CCCCCC1`: the AC50 was 12.6 µM (active). Take `CNC(=O)Oc1cccc2ccccc12`: the result was inactive. On the same count and under the same terms, under `COc1cc(OC)nc(NC(=O)NS(=O)(=O)c2ncccc2OCC(F)(F)F)n1` stands “inactive”. Still for that read-out and setting: under `CC(C)NC(=O)N1CC(=O)N(c2cc(Cl)cc(Cl)c2)C1=O` stands “inactive”.

Turning to `O=c1n(Cl)c(=O)n(Cl)c(=O)n1Cl`, the outcome was inactive. For the compound `Cc1c(COC(=O)[C@@H]2[C@H](/C=C(\Cl)C(F)(F)F)C2(C)C)cccc1-c1ccccc1`, the AC50 is 0.703 µM (active).

As a reminder, the AC50 is the concentration giving half of the maximal activity seen.
